In PubChem BioAssay AID1159580 (chemical genetic matrix, 2015):
Hit rate of the full screen: of about 5,500 compounds, about 2,000 (36%) were called active. Inconclusive results (about 18%) are left out. Cut-off read from the data, not from the text of the source: active = normalized growth mostly below about 0.91 (no sharp cut-off); inconclusive = no clear call, values can overlap the other calls; inactive = mostly above about 0.92. This is one part of the list.

Assay: chemical genetic growth profiling, strain panel (AID 1159580);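 note: tested at 20 µM; growth read once vehicle control cultures reached saturation at 30 °C; 1 = growth at the plate median or of vehicle wells; lower values mean less growth of the strain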
Details: growth OD
[1] = S. cerevisiae deletion strains, locus YAL013W, strain DEP1, hits give low values
[2] = S. cerevisiae deletion strains, locus YBR229C, strain ROT2, hits give low values
[3] = S. cerevisiae deletion strains, locus YDL101C, strain DUN1, hits give low values
[4] = S. cerevisiae deletion strains, locus YDR150W, strain NUM1, hits give low values
[5] = S. cerevisiae deletion strains, locus YEL061C, strain CIN8, hits give low values
[6] = S. cerevisiae deletion strains, locus YGR078C, strain PAC10, hits give low values
[7] = S. cerevisiae deletion strains, locus YHR030C, strain SLT2, hits give low values
[8] = S. cerevisiae deletion strains, locus YHR087W, strain rtc3, hits give low values
[9] = S. cerevisiae deletion strains, locus YJL187C, strain SWE1, hits give low values
[10] = S. cerevisiae deletion strains, locus YJR043C, strain POL32, hits give low values
[11] = S. cerevisiae deletion strains, locus YJR075W, strain HOC1, hits give low values
[12] = S. cerevisiae deletion strains, locus YLR039C, strain RIC1, hits give low values
[13] = S. cerevisiae deletion strains, locus YLR058C, strain SHM2 (second series), hits give low values
[14] = S. cerevisiae deletion strains, locus YLR085C, strain ARP6, hits give low values
[15] = S. cerevisiae deletion strains, locus YLR262C, strain YPT6, hits give low values
[16] = S. cerevisiae deletion strains, locus YML094W, strain GIM5, hits give low values
[17] = S. cerevisiae deletion strains, locus YMR219W, strain ESC1, hits give low values
[18] = S. cerevisiae deletion strains, locus YMR263W, strain SAP30, hits give low values
[19] = S. cerevisiae deletion strains, locus YNL153C, strain GIM3, hits give low values
[20] = S. cerevisiae deletion strains, locus YNL298W, strain CLA4 (second series), hits give low values
[21] = S. cerevisiae deletion strains, locus YNL322C, strain KRE1, hits give low values
[22] = S. cerevisiae deletion strains, locus YNR030W, strain Alg12, hits give low values
[23] = S. cerevisiae deletion strains, locus YPL055C, strain LGE1, hits give low values
[24] = S. cerevisiae deletion strains, locus YPL241C, strain CIN2, hits give low values
[25] = S. cerevisiae deletion strains, locus YPR135W, strain CTF4, hits give low values
[26] = S. cerevisiae strains, strain wild type, hits give low values

Measured: normalized growth

COc1cccc(NC(=S)NCc2ccco2)c1
inactive: [1] 0.979 | [2] 0.99 | [3] 1.03 | [4] 1.04 | [5] 0.979 | [6] 1.01 | [7] 0.88 | [8] 0.977 | [9] 0.984 | [10] 1.01 | [11] 1 | [12] 0.976 | [13] 0.984 | [14] 0.884 | [15] 0.97 | [16] 0.963 | [17] 0.992 | [18] 1.04 | [19] 1 | [20] 1.01 | [21] 0.994 | [22] 0.986 | [23] 0.976 | [24] 0.97 | [25] 0.956 | [26] 0.996

CCC(=O)Oc1ccc(NC(=S)NCCCO)cc1
inactive: [1] 1 | [2] 1 | [3] 0.998 | S. cerevisiae deletion strains, locus YDL134C, strain PPH21, hits give low values 0.992 | [4] 1 | [5] 1.01 | [6] 1 | S. cerevisiae deletion strains, locus YGR229C, strain SMI1, hits give low values 1 | [7] 1.05 | [8] 0.999 | [9] 1 | [10] 1 | [11] 1.01 | [12] 0.996 | [13] 1 | [14] 1.04 | [15] 1 | [16] 1.04 | [17] 1 | [18] 1.01 | S. cerevisiae deletion strains, locus YMR307W, strain GAS1, hits give low values 1.04 | [19] 1.01 | [20] 1.01 | [21] 1.01 | [22] 1.02 | S. cerevisiae deletion strains, locus YOL006C, strain TOP1, hits give low values 1.01 | [23] 1.01 | [24] 1.04 | [25] 1.22 | [26] 0.993
